Experiment [1] concerns the target Lysosomal acid glucosylceramidase (Homo sapiens) (UniProt P04062). The experiment can be described thus: Glucocerebrosidase-p2 (AID 348; in the data active = potency below about 10 µM; also: potency is read from the fitted curve at half-maximal effect). The settings on record: purified GBA, blue fluorogenic substrate, 40 min. The method in brief: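 Compounds titrated from 0.6 nM upwards against 0.2 nM enzyme in pH 5.9 citric acid/KH2PO4, taurocholate, tween-20; blue fluorogenic substrate 80 uM, 40 min room temperature, stopped and read Ex 365/Em 440 for AC50.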

Experiment [2] can be described thus: AP1 Signaling Pathway (AID 357). Also: % is scaled to controls: 0 for no effect and ±100 for the full control effect. The settings on record: ME-180 AP-1-bla reporter, EGF-induced, beta-lactamase ratio, 5 h; at 7.69 µM (top of the series) unless noted. The method in brief:
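AP-1-bla ME-180 cells with beta-lactamase reporter under AP-1 response element, stimulated with EC50 EGF; compounds titrated, 5 hours at 37 degrees Celsius. CCF4 read at 460/530 nm ratio; positive and negative modulators judged by AC50.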

The target of experiment [3] is Cytochrome P450 1A2 (Homo sapiens) (UniProt P05177). The experiment can be described thus: p450-cyp1a2 (AID 410; calls by dose curve; also: potency is read from the fitted curve at half-maximal effect;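 as to activity change, negative = inhibition: -100% = full effect of reference inhibitor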). The settings on record: recombinant CYP1A2, luciferin-ME demethylation, luminescence; series mostly up to 57 µM. In outline:
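Inhibition was calculated relative to 57 uM furafylline (full inhibition). The reaction used human CYP1A2 at 20nM with Luciferin-ME at its Km, 100uM, driven by an NADPH-regenerating system for 60 min at room temperature.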

Experiment [4] is described as follows: NFAT Signaling Pathway (AID 444).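 Also: carbachol stimulus at about its EC50 of 1 µM final; % is scaled to controls: 0 for no effect and ±100 for the full control effect.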 The settings on record: Jurkat NFAT-bla M1, carbachol, beta-lactamase ratio, 5 h; at 7.69 µM (top of the series) unless noted. In outline: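 Read-out: CCF4 FRET ratio (460 nm/530 nm) after 1 h RT dye loading, used for %activity and AC50 from titration series. Cells: Jurkat NFAT-β-lactamase/M1 line, treated with compound plus 1 uM carbachol for 5 h, 37 °C.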

Experiment [5] is described as follows: Stat Signaling Pathway (AID 446).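 Also: ME-180 cervical cancer cells given 40 pM IL-6 alongside compound; SIE-controlled beta-lactamase reporter measured as 460/530 nm FRET emission ratio; % is scaled to controls: 0 for no effect and ±100 for the full control effect.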 The following applies: ME-180 (cervical carcinoma) SIE beta-lactamase reporter, IL-6 stimulated, 5 h; at 7.69 µM (top of the series) unless noted. In outline:
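IL-6/STAT signaling read in ME-180 cells via an SIE beta-lactamase reporter. Stimulus was 40 pM IL-6 (its AC50) for 5 hrs, so both activation and inhibition register.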

Experiment [6] concerns the target Glucocorticoid receptor (Homo sapiens) (UniProt P04150). The experiment can be described thus: GR-GFP Redistribution (AID 450;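 active = compounds whose dose series gives a full or clear partial fitted curve of increased nuclear translocation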; also: potency is read from the fitted curve at half-maximal effect). The following applies: U2OS GR-GFP nuclear translocation, laser cytometry, 2 h.
Experiment [7] has the same target. Kind of experiment: GR-EFC Redistribution (AID 451; calls by dose curve; also: potency is read from the fitted curve at half-maximal effect). The settings on record: CHO-K1 GR-EFC translocation, beta-gal luminescence, 2 h. In outline: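 Translocation of GR-ED fusion to nuclear EA restores b-gal, read by luminescence after 1 h room-temperature detection. Engineered CHO-K1 biosensor cells, 1,000/well, exposed 2 h at 37 C to titrations up to 46 uM final.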

The target in experiment [8] is Mitogen-activated protein kinase 10 (Mus musculus) (UniProt Q61831). Kind of experiment: JNK3 AlphaScreen Assay (AID 530).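 Also: kinase came from lysate of stimulated human HepG2 cells; signal reports phosphorylation of biotinylated GST-cJun 1-79 at Ser73 with 10 µM ATP; % is scaled to controls: 0 for no effect and ±100 for the full control effect.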 The settings on record: JNK3 lysate, c-Jun phosphorylation; series mostly up to 57.1 µM. In outline:
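Room-temperature AlphaScreen kinase assay; pre-activated HepG2 lysate as JNK3 source, biotin-GST-cJun(1-79) substrate, 10 uM ATP, compound 15 min preincubation.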

Experiment [9] concerns the target 3',5'-cyclic-AMP phosphodiesterase 4B (Homo sapiens) (UniProt Q07343). Kind of experiment: qHTS Assay for Inhibitors of PDE-IV (AID 607; active = well fitted activation curve with a large enough effect in the main read-out, with a control signal flat, not every such curve was filed as active; also: % of control where 0% means no effect). The settings on record: HEK293 ACTOne CNG channel cells, membrane potential fluorescence; series mostly up to 22.9 µM. In outline: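 Live HEK293 cells with a modified cyclic nucleotide-gated (CNG) channel report intracellular cAMP via membrane-potential dye fluorescence (ex 535/em 590 nm). Endogenous PDE-IV was targeted. Compounds were tested at up to 22.9 uM final; RO 20-1724 100 uM served as control.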

In experiment [10] the target is Cytochrome P450 3A4 (Homo sapiens) (UniProt P08684). Kind of experiment: qHTS Assay for Activators of Cytochrome P450 3A4 (AID 885; active = well fitted curve in the direction sought with a large enough effect; an effect the other way counts as inactive or inconclusive; also: nearly all actives have a fitted effect of over 65% in size). The settings on record: recombinant CYP3A4, Luciferin-PPXE luminescence, 60 min; series mostly up to 57.1 µM. In outline: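 Quantitative HTS format: compounds preincubated with 20nM human CYP3A4 and Luciferin-PPXE substrate at KM, reaction started by NADPH regeneration, stopped after 60 min, luciferase luminescence read 20 min later.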
Sequence of Cytochrome P450 3A4 (Homo sapiens) (P08684 whole entry, looked up): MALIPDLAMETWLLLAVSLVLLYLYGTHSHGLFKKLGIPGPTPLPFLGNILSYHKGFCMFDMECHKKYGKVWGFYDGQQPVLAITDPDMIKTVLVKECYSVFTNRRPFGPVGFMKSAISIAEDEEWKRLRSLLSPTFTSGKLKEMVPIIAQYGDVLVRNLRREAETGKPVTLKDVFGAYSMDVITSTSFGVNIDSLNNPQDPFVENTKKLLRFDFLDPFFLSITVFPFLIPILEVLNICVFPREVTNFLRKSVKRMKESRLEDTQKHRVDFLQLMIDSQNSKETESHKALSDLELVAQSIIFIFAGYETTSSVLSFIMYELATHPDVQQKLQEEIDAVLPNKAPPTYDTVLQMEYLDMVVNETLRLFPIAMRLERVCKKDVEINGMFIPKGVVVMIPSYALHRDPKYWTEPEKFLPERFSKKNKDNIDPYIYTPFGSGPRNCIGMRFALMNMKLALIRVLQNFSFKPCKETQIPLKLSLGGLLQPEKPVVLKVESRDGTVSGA

Experiment [11] is described as follows: qHTS Assay for Lipid Storage Modulators (AID 1519; calls by dose curve). The settings on record: Drosophila S3 cells, BODIPY lipid droplet/cell ratio, laser cytometry, cells loaded with oleic acid; for activity change, negative = inhibition: at 57.5 µM (top of the series). The method in brief:
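Cells seeded at 5,000 per well were treated with compounds over a concentration series and loaded with oleic acid (400 uM, as added). Lipid droplet fluorescence (488 nm excitation, 500-530 nm channel) was read by laser-scanning cytometry and normalized to 20 uM Triacsin C.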

Experiment [12] addresses Cytochrome P450 3A4 (Homo sapiens) (UniProt P08684). The experiment can be described thus: qHTS Assay for Inhibitors and Substrates of Cytochrome P450 3A4 (AID 884; active = well fitted curve in the direction sought with a large enough effect; an effect the other way counts as inactive or inconclusive; also: potency is read from the fitted curve at half-maximal effect; nearly all actives have a fitted effect of over 50% in size). The following applies: recombinant CYP3A4, Luciferin-PPXE luminescence; series mostly up to 57.1 µM. In outline: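 20 nM human CYP3A4 with 25 uM Luciferin-PPXE (at KM) in 200 mM KPO4, preincubated 10 min with compound; NADPH regeneration started a 60 min RT reaction. Luciferin detected by luminescence, normalized to 57 uM ketoconazole as full inhibition.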

The nature of experiment [13]: Confirmation and Secondary Assay for Modulators of Hemoglobin Beta Chain Splicing at IVS2 654 locus (AID 910; active = well fitted curve in the direction sought with a large enough effect; an effect the other way counts as inactive or inconclusive;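 also: HeLa cells stably carrying EGFP split by mutant beta-globin IVS2-654 intron; per-well total GFP intensity by laser scanning cytometry after 2-day treatment; % of control where 0% means no effect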). The settings on record: HeLa EGFP-654 splicing reporter, GFP fluorescence, 48 h; series mostly up to 38.3 µM. The method in brief:
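Readout: per-well total peak green fluorescence (488 nm ex, 500–520 nm em) from objects 5–250 µm, reflecting correct splicing of an EGFP-654 reporter. Compounds were applied for 2 days at 37 °C to overnight-plated HeLa EGFP-654 cells; controls were DMSO and 500 nM IVS2-654 PNA.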

Experiment [14] can be described thus: Confirmation and Secondary Assay for Modulators of Hemoglobin Beta Chain Splicing at IVS2 705 locus (AID 930; active = well fitted curve in the direction sought with a large enough effect; an effect the other way counts as inactive or inconclusive;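 also: HeLa cells stably expressing the EGFP-705 splicing reporter; GFP fluorescence per well restored by corrected splicing of the IVS2-705 intron in EGFP; % of control where 0% means no effect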). The settings on record: HeLa EGFP-705 splicing reporter, GFP fluorescence, 48 h; series mostly up to 38.3 µM. The method in brief: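 HeLa EGFP-705 reporter; 500 cells/well, o/n 37C 5% CO2; cpd 2 d; 488 ex/500-520 em laser scan; total peak GFP intensity/well. Ref: 500 nM […] antisense PNA.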

In experiment [15] the target is Ubiquitin carboxyl-terminal hydrolase 1 (Homo sapiens) (UniProt O94782). The experiment can be described thus: Inhibitors of USP1/UAF1: Pilot qHTS (AID 504865; active = well fitted curve in the direction sought with a large enough effect; an effect the other way counts as inactive or inconclusive;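 also: rhodamine fluorescence freed from ubiquitin-rhodamine substrate followed over time; top concentration of the series differs between compounds; % is scaled to controls: 0 for no effect and ±100 for the full control effect; nearly all actives have a fitted effect of over 35% in size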). The settings on record: purified USP1/UAF1, Ub-rhodamine cleavage fluorescence; series mostly up to 54.9 µM. In outline: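 Kinetic fluorescence assay: 1nM USP1/UAF1, 15 min compound preincubation, then 150nM Ub-Rho; 480/540 nm.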
Sequence of Ubiquitin carboxyl-terminal hydrolase 1 (Homo sapiens) (O94782 whole entry, looked up): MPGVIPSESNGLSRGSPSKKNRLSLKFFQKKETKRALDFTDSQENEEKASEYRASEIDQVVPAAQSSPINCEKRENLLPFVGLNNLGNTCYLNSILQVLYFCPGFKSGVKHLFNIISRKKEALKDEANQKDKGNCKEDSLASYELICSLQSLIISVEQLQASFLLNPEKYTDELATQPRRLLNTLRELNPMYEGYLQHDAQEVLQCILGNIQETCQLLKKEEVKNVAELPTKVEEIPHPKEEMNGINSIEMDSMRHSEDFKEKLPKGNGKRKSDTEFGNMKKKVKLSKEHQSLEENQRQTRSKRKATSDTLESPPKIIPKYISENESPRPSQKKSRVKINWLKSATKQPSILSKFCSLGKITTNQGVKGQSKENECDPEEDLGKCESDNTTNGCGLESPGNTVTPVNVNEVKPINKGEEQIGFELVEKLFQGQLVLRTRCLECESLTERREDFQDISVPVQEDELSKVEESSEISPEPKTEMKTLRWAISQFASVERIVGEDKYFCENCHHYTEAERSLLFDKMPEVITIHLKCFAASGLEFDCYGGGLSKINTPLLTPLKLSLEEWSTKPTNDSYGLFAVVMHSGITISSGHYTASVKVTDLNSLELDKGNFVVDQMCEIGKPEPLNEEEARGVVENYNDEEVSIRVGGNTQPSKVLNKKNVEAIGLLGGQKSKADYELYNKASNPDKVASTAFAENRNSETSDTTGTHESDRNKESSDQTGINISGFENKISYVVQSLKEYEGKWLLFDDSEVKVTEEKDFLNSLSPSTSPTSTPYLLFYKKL

[16] abbreviates: measured here: cell count channel max response.
[17] abbreviates: measured here: lipid channel max response.

Results filed as inconclusive are left out. The source made the active and inactive calls. Unless noted, calls follow the shape of the dose curve; as a rule, active = well fitted curve in either direction with a large enough effect (not every such curve was filed as active); inconclusive = small, poorly fitted or top-dose-only effect, or another doubt; inactive = flat fitted curve, though single readings scatter.

Sequence of Lysosomal acid glucosylceramidase (Homo sapiens) (P04062 whole entry, looked up): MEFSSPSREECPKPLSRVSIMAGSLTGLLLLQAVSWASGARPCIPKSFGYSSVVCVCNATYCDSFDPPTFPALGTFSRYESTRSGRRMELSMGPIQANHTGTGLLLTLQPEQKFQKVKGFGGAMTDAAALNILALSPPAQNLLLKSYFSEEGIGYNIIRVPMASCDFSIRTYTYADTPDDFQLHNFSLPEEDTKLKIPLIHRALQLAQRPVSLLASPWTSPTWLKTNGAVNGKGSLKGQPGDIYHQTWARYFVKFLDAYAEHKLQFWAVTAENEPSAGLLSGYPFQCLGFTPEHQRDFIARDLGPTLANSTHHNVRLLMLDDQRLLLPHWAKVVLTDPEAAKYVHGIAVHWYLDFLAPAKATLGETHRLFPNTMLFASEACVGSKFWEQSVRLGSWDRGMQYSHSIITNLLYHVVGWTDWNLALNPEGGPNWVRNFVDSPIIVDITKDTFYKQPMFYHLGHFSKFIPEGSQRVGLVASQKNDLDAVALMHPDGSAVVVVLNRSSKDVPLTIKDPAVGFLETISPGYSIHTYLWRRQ
Sequence of 3',5'-cyclic-AMP phosphodiesterase 4B (Homo sapiens) (Q07343 whole entry, looked up): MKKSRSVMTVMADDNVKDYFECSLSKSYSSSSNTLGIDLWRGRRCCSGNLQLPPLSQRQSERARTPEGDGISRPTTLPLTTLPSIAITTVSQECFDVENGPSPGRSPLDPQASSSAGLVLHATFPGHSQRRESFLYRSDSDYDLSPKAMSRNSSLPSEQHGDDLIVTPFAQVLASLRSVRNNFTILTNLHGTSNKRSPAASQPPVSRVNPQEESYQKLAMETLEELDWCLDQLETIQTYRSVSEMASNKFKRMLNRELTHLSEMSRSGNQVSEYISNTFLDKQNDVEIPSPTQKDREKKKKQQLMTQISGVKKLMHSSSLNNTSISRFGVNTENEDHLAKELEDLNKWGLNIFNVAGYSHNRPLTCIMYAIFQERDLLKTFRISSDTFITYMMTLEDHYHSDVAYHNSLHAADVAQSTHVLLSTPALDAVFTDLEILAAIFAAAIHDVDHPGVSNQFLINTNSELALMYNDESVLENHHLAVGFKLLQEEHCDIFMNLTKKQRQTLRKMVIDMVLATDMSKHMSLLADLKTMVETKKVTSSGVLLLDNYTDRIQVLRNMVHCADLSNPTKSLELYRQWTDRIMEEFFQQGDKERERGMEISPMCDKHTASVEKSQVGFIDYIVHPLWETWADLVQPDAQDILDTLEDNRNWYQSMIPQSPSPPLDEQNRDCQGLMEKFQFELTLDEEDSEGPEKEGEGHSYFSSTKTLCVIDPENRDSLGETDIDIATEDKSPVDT
Sequence of Glucocorticoid receptor (Homo sapiens) (P04150 whole entry, looked up, the tested form may be a part): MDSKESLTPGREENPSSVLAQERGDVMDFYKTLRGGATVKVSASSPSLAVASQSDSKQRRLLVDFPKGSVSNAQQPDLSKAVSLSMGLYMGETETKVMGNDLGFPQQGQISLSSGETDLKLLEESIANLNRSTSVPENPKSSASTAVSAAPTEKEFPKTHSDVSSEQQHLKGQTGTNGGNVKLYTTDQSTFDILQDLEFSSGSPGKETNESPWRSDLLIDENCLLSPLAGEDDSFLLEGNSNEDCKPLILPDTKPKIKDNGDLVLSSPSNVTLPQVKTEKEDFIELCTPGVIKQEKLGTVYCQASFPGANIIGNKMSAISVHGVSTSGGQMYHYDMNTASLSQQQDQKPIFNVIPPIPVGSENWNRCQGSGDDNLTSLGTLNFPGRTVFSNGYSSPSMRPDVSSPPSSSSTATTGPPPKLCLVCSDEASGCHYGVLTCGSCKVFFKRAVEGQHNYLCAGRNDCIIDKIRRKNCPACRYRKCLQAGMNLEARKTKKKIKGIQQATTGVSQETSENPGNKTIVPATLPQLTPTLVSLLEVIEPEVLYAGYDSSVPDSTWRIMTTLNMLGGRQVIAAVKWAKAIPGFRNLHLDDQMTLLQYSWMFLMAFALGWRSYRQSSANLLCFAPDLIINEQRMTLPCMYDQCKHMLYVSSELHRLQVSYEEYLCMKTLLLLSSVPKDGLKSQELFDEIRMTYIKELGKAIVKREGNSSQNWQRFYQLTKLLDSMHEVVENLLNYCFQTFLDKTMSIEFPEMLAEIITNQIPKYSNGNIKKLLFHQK
Sequence of Cytochrome P450 1A2 (Homo sapiens) (P05177 whole entry, looked up): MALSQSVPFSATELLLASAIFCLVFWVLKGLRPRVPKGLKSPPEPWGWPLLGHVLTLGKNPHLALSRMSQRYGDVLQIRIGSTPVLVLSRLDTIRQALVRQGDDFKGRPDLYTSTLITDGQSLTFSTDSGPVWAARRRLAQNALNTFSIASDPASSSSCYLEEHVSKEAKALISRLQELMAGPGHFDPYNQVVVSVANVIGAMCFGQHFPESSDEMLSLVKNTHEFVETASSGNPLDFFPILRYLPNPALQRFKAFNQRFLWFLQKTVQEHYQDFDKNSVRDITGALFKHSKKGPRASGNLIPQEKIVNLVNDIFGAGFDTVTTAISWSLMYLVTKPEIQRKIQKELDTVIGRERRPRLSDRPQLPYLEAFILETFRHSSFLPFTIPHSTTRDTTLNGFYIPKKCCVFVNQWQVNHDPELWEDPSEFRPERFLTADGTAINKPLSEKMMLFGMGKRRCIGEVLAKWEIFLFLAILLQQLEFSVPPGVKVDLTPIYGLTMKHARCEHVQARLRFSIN

Regarding `N#Cc1cccc(-c2nc(Nc3ccncc3)c3ccccc3n2)c1`, the Potency in [1] is 2.09 µM (active); in experiment [3], 0.631 µM (active); in experiment [6] it was > 46 µM (inactive); in experiment [7], > 46 µM (inactive). Also, the activity change, negative = inhibition in experiment [2] is -0.676% (inactive); in experiment [4], -19.2% (inactive); in [11] it was 5.79% (inactive). The activity, negative = inhibition in [5] was 8.07% (inactive). For the same molecule, the Potency result in experiment [8], in [9] and in experiment [10] was “inactive” each time. For the same molecule, the results for the max response in experiment [11] (setting [16]) and in experiment [11] (setting [17]) were 4.98% and 11.4%, respectively.
For `CS(=O)(=O)N1CCC[C@@]2(CCN(c3ccncc3)C2)C1`, the Potency was > 11.4 µM (inactive) in experiment [1], > 46 µM (inactive) in experiment [7] and 7.94 µM (active) in experiment [12]. In addition, the activity change, negative = inhibition is -3.38% (inactive) in experiment [2], -25.4% (inactive) in experiment [4] and -0.375% (inactive) in [11]. The Potency entry in experiment [3], in [8], in [9] and in experiment [10] was “inactive” throughout. Further, the activity, negative = inhibition in [5] was 1.56% (inactive). Besides, the max response in [11] (setting [16]) was -15.6%; in [11] (setting [17]), -16.3%.
For `Cc1cccc(CNc2ncncc2-c2ccccc2C(F)(F)F)c1`, the Potency in experiment [1] was > 11.4 µM (inactive); in experiment [3], 12.6 µM (active); in [6], > 46 µM (inactive); in [7], > 46 µM (inactive); in experiment [12], 0.0794 µM (active). Moreover, the activity change, negative = inhibition in experiment [2] is -9.35% (inactive); in experiment [4], -6.75% (inactive); in experiment [11], 4.45% (inactive). For the same molecule, in [5], the activity, negative = inhibition was -0.642% (inactive). Further, the Potency result in [8], in [10] and in experiment [13] was “inactive” throughout. The molecule was classed as inactive in experiment [14]. In addition, the values for the max response in experiment [11] (setting [16]) and in experiment [11] (setting [17]) were -2.27% and 3.62%, respectively.
For `Cc1cccc(CNc2cc(-c3ccc(C(=O)N(C)C)cc3)ncn2)c1`, the Potency in experiment [1] was > 11.4 µM (inactive); in experiment [3] it was 15.8 µM (active); in [6], > 46 µM (inactive); in [7] it was > 46 µM (inactive); in experiment [12], 3.16 µM (active). In addition, the activity change, negative = inhibition in experiment [2] is -7.22% (inactive); in experiment [4] it was 13.4% (inactive); in experiment [11], 0.763% (inactive). Further, the activity, negative = inhibition in experiment [5] is -2.64% (inactive). Also, the Potency entry in experiment [8], in experiment [10], in experiment [13] and in [15] was “inactive” throughout. Moreover, in experiment [14], the outcome was inactive. For the same molecule, the max response in [11] (setting [16]) was 0.996%; in [11] (setting [17]), 1.9%.
As to `COc1ccccc1-c1nc(NCc2cnc(C)cn2)c2ccccc2n1`, the Potency was > 11.4 µM (inactive) in [1], 5.01 µM (active) in experiment [3], > 46 µM (inactive) in experiment [6] and > 46 µM (inactive) in experiment [7]. For the same molecule, the results for the activity change, negative = inhibition in experiment [2], in [4] and in experiment [11] were 4.95% (inactive), 2.11% (inactive) and 7.28% (inactive), respectively. Moreover, the activity, negative = inhibition in [5] was -5.06% (inactive). Also, the Potency result in experiment [8], in [9], in experiment [10] and in experiment [13] was “inactive” each time. The call in experiment [14] was inactive. For the same molecule, the max response was 6.96% in experiment [11] (setting [16]) and 14.2% in experiment [11] (setting [17]).
For the molecule `CNc1ncnc2ccc(-c3ccccc3OC)cc12`, the Potency in experiment [1] is > 11.4 µM (inactive); in [3] it was 2.51 µM (active); in [6] it was > 46 µM (inactive); in experiment [7], > 46 µM (inactive). Besides, the activity change, negative = inhibition in experiment [2] was 0.353% (inactive); in experiment [4], 15.1% (inactive); in [11], 1.03% (inactive). Besides, the activity, negative = inhibition in experiment [5] is -15.7% (inactive). For the same molecule, the Potency result in experiment [8], in experiment [9], in experiment [10], in experiment [13] and in experiment [15] was “inactive” each time. The max response was 0.392% in experiment [11] (setting [16]) and 0.542% in experiment [11] (setting [17]).

The values above are taken from PubChem BioAssay (NCATS).
